Screening results as filed in PubChem BioAssay.
VP16 counter: VP16 counterscreen qHTS for inhibitors of ROR gamma transcriptional activity | Drosophila S2 Gal4-VP16 UAS-luciferase, luminescence, 20 h | Potency, µM (doses to about 53.6 µM), actives largely listed as inhibitors | hit rate 3.5% among 310,000 | AID 2546, 2010;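 further: Gal4-VP16 expression switched on by copper sulfate through the metallothionein promoter; nearly all actives have a fitted effect of over 50% in size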
TDP1 cell noCPT: qHTS for Inhibitors of human tyrosyl-DNA phosphodiesterase 1 (TDP1): qHTS in cells in absence of CPT; hit rate 15% among 420,000; AID 686978, 2013; Potency, µM (highest dose often 46.2 µM), hits mostly inhibitors; DT40 Tdp1-/- hTDP1 cells, no CPT, ATP luminescence, 48 h; further: nearly all actives have a fitted effect of over 55% in size
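Cells were dispensed at 400 per well, compounds added by pin tool, plates incubated ≥48 hr at 37 °C, then CellTiter-Glo added for 30 min at room temperature before luminescence reading. Line: DT40 Tdp1-/- complemented with hTDP1; camptothecin omitted.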
IL1B secr inh: qHTS for Inhibitors of Inflammasome Signaling: IL-1-beta AlphaLISA Primary Screen | THP-1 LPS/ATP IL-1B secretion, AlphaLISA, 16 h; active compounds read low | activity change, % at 57.5 µM | hit rate 4.7% among 360,000 | AID 743279, 2014; in the data active means activity change below about -50%; inconclusive means mostly about -30% to -49%
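Secreted IL-1B measured by AlphaLISA bead assay after 16 h compound exposure of THP-1 cells; compounds (final up to 57.5 uM) added 1 h before LPS (250 ng/mL) and ATP (1.25 mM) stimulation; lower signal means less secretion.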
LDHA block: qHTS assay for inhibitors of human lactate dehydrogenase | L-lactate dehydrogenase A chain (Homo sapiens), P00338 | AID 1347041, 2019 | activity change, % (values are at about 110 or 230 µM) | hit rate 0.15% among 480,000 | purified LDHA, NADH/diaphorase-resazurin fluorescence; active compounds read low; in the data active means activity change below about -30%; inconclusive means mostly about -25% to -30%
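Human LDH5 at 2 nM final in Tris HCl pH 7.4 with 0.06 mM NADH and 0.2 mM pyruvate, reacted 5 minutes at room temperature. Remaining NADH coupled via diaphorase/resazurin; resorufin fluorescence read at 0 and 20 minutes, normalized to enzyme-free and DMSO wells.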
TDP1 cell CPT: qHTS for Inhibitors of human tyrosyl-DNA phosphodiesterase 1 (TDP1): qHTS in cells in presence of CPT. chicken DT40 Tdp1-/-;hTDP1 cells + 20 nM CPT, ATP luminescence, 48 h. AID 686979, 2013. Potency, µM (series often up to 46.2 µM), actives largely listed as inhibitors. hit rate 12% among 420,000; further: nearly all actives have a fitted effect of over 55% in size
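Chicken DT40 Tdp1-/- cells complemented with human TDP1, 400 cells/well, exposed to compounds plus 20 nM camptothecin for at least 48 h at 37 C; viability read as ATP content by CellTiter-Glo luminescence.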
RORg inh: qHTS for inhibitors of ROR gamma transcriptional activity; Nuclear receptor ROR-gamma (Mus musculus), P51450; Drosophila S2 Gal4-RORgamma UAS-luciferase reporter, 20 h; Potency, µM (series often up to 53.6 µM), usual class: inhibitors; hit rate 5.4% among 310,000; further: nearly all actives have a fitted effect of over 60% in size
Target sequence (P51450 whole entry, looked up, the tested form may be a part): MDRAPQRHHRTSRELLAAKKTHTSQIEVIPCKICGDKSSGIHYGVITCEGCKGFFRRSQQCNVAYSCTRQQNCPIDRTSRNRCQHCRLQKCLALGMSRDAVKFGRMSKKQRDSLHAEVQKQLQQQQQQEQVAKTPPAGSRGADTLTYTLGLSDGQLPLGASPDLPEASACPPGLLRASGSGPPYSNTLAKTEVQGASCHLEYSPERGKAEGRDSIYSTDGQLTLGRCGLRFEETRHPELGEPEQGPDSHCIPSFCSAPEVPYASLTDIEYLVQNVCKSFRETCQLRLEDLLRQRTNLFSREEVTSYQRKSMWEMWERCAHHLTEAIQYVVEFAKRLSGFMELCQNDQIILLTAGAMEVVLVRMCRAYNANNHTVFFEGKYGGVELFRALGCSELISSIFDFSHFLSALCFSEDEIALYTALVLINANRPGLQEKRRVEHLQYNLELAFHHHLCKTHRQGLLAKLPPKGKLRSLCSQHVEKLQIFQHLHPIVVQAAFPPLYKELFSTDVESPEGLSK
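Drosophila Schneider cells stably carrying a metallothionein-driven Gal4 DBD–ROR gamma fusion and a UAS-Photinus luciferase reporter were exposed to compound for 1 hr, then induced with copper sulfate (700 uM final) for 20 hr at ambient temperature before luminescence reading.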
Hits are given with their value; i = inactive; ? = inconclusive; nt = no result shown; [ ] = remark or other dose. Compounds with a hit are over-represented: about 18% of the library has one in this group of screens. Unless noted, the call rests on the fitted dose curve; in most records, active means well fitted curve in the direction sought with a large enough effect; inconclusive means small, poorly fitted or top-dose-only effect, or another doubt; inactive means no such curve, though single readings can be large; an effect the other way counts as inactive or inconclusive.

SMILES	VP16 counter	TDP1 cell noCPT	IL1B secr inh	LDHA block	TDP1 cell CPT	RORg inh
COc1ccc(-c2c(C)c3cc(OS(=O)(=O)c4ccc(Cl)cc4)ccc3oc2=O)cc1	nt	nt	nt	i	nt	nt
CCn1c(/N=C/c2ccc(OC)cc2O)nc2ccccc21	?	i	i	i	i	20µM
CCOc1ccc(S(=O)(=O)Nc2cccc(C(=O)N3CCN(c4ccc(OC)cc4)CC3)c2)cc1	i	i	i	i	i	i
O=C(NCC1CCC1)c1ccccc1Nc1ccccc1	nt	nt	nt	i	nt	nt
Cc1c(Cl)cccc1NC(=S)N(CCN(C)C)C(C)c1ccccn1 (stereo unspecified)	?	i	i	i	i	12.6µM
Cc1ccccc1-n1c(Cc2cccs2)n[nH]c1=S	?	i	i	i	i	1.4µM
COc1cc(/C=N/Nc2ccccn2)ccc1O	?	i	i	i	i	?
Cc1cc2ncn(/N=C/c3ccc(-c4ccccc4)o3)c2cc1C	20µM	?	i	i	i	11µM
CCN1CCN(c2oc(-c3ccco3)nc2S(=O)(=O)c2ccccc2)CC1	nt	nt	nt	i	nt	nt
O=C(NCCS(=O)(=O)N1CCN(c2ccccc2F)CC1)C1CC(=O)N(c2ccccc2)C1 (stereo unspecified)	i	i	i	i	i	i
Cc1cc(C(=O)COC(=O)c2ccc([N+](=O)[O-])o2)c(C)n1CC1CCCO1 (stereo unspecified)	i	?	i	i	23µM	20µM
CNS(=O)(=O)c1cccc(C(=O)OCC(=O)/C=C2/N(C)c3ccccc3C2(C)C)c1	0.4µM	18µM	i	i	21µM	?
CC(=O)c1ccc(N2C(=O)C3C(C2=O)C(C(=O)c2ccc(Cl)cc2)N2CCCC32)cc1 (stereo unspecified)	i	10µM	-109	i	8.2µM	?
CC1=NN(C(C#N)c2ccccc2)C(C)(C)C1 (stereo unspecified)	i	i	i	i	i	i
CCC1Nc2ncnc(N3CCN(c4ccccc4)CC3)c2N(Cc2ccc(C)cc2)C1=O (stereo unspecified)	nt	?	i	i	?	nt
O=C(CSc1c2c(nc3cc(Cl)ccc13)CCCC2)NCc1cccs1	nt	nt	nt	i	nt	nt
O=C(O)c1ccc(O)cc1O	i	i	i	i	i	i
Nc1nc(SCC(=O)Nc2cccc(Oc3ccccc3)c2)n[nH]1	i	?	i	i	i	?
O=C(O)c1cc(=O)c2c(Cl)cc(Cl)cc2[nH]1	i	i	i	i	i	i
CCCCN(C(=O)c1ccccc1OCc1ccc(F)cc1)c1c(N)n(CCC)c(=O)[nH]c1=O	?	?	i	i	18µM	i
COc1ccc(CCNC(=O)CN(c2cccc(Cl)c2Cl)S(=O)(=O)c2ccccc2)cc1	nt	nt	nt	i	nt	nt
COc1ccc(Cc2nc3ccc(C(=O)NCCCN4CCN(C)CC4)cc3o2)cc1	nt	?	nt	i	?	nt
CCCCn1c(SCC(=O)Nc2ccc3c(c2)OCCO3)nc2c(-c3ccccc3)c[nH]c2c1=O	nt	nt	nt	i	nt	nt
CCOC(=O)C(C)NC(=O)CNC(=O)c1cc(C)cc(C)c1 (stereo unspecified)	nt	nt	nt	i	nt	nt
CCOC(=O)C[C@@H]1OC2CCCCC2N1S(=O)(=O)c1ccc(C)cc1 (stereo partly specified)	nt	?	i	i	25.9µM	nt
SMILES	VP16 counter	TDP1 cell noCPT	IL1B secr inh	LDHA block	TDP1 cell CPT	RORg inh
Cc1ccc(C(C)C)c(OCC(=O)Nc2ccc3c(c2)nc(CCN2CCCCC2)n3C)c1	?	?	-80	i	?	?
Cc1cccc(N2CCN(c3nnnn3-c3ccccc3)CC2C)c1 (stereo unspecified)	i	?	i	i	?	i
COc1cccc(CNCCO)c1OCc1ccccc1	i[10 µM]	i	i	i	i	i
O=S(=O)(Cc1ccccc1)NCCNS(=O)(=O)Cc1ccccc1	nt	nt	nt	i	nt	nt
CCCCn1c(=O)[nH]c(=O)c2c1nc(-c1ccc(C)c([N+](=O)[O-])c1)n2CC	i	21µM	i	i	?	i
C=CC[C@@H](Cc1ccc(F)cc1)C(=O)OC[C@@H]1CCCN1C(=O)[C@@H](CC=C)CC(=O)N[C@@H](CO)Cc1ccccc1	nt	18.4µM	i	i	?	nt
O=C(O)CCCCCCCCCCCl	nt	nt	nt	i	nt	nt
COc1ccc(N2CCN(C(=O)Nc3cn(CC(C)C)c(=O)c4ccccc34)CC2)cc1	nt	14.6µM	nt	i	i	nt
CN(c1ccccc1)c1nc(-n2ccnc2)nc(-n2ccnc2)n1	i	i	i	i	i	i
COc1cc(NC(=O)c2ccc(-c3nc(CSc4ccccc4)c(C)o3)cc2)cc(OC)c1	nt	15µM	nt	i	18µM	nt
CC(C)CC1Nc2ncnc(N3CCCCC3)c2N(Cc2ccc(Br)cc2)C1=O (stereo unspecified)	nt	16µM	i	i	?	nt
O=C1CCCC2=C1C(c1ccc(O)c(Br)c1)C1=C(CCCC1=O)O2	nt	nt	nt	i	nt	nt
COC(=O)C1=C(N)c2ccccc2C1(C#N)c1ccccc1 (stereo unspecified)	15.8µM	?	i	i	i	i
O=C(NCC1COc2ccccc2O1)C1CCN(S(=O)(=O)c2ccccc2)CC1 (stereo unspecified)	nt	i	i	i	i	nt
O=C1Nc2ccccc2-n2nnnc2C1N1CCN(c2ccc(C(F)(F)F)cn2)CC1 (stereo unspecified)	nt	21µM	i	i	16µM	nt
COC(=O)c1ccn(-c2nc(-c3ccco3)cc(C(F)(F)F)n2)n1	i	?	i	i	i	i
Cc1c(Cl)cccc1NC(=S)NC1CC1	?	i	i	i	i	10µM
CC(C)c1ccc(NC(=O)C(c2ccc3c(c2)OCO3)N2CCN(C(=O)c3ccco3)CC2)cc1 (stereo unspecified)	i	?	i	i	?	i
COc1cc(C=O)ccc1OCCCOc1ccccc1C(=O)O	6.3µM	i	i	i	i	1.4µM
CCCCC(c1nnnn1CC1CCCO1)N1CCN(c2cc(Cl)ccc2C)CC1 (stereo unspecified)	i	16µM	i	i	?	i
CN(C)c1ccc(C(C(=O)NCc2ccccc2)N(Cc2ccco2)C(=O)c2snc(C(N)=O)c2N)cc1 (stereo unspecified)	i	8.2µM	-72	i	15µM	i
O=[N+]([O-])c1ccc(O)c(/C=N/Nc2ccccc2Cl)c1	?	?	-52.8	i	?	?
CCCCN(C(=O)CSc1nnc(-c2ccc(OC)cc2)n1CC)c1c(N)n(Cc2ccccc2)c(=O)[nH]c1=O	i	i	-60	i	i	i
COc1ccc(NS(=O)(=O)c2ccc(O)c(NC(=O)c3cc4c(C)nn(-c5ccc(F)cc5)c4s3)c2)cc1	22µM	?	?	i	i	?
O=C(NCc1ccccn1)c1cc(C(F)(F)F)cc(C(F)(F)F)c1	nt	nt	nt	i	nt	nt
Cc1cccc(N=C2NC(=O)/C(=C/C=C/c3ccco3)S2)c1	?	23.1µM	i	i	13µM	?
